Experimental data from PubChem BioAssay (NCI).
Compounds without any hit were thinned out: in the full panel of roughly 83,000, 20% have a hit.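 Percent growth is the endpoint: 0 to 100 indicates growth inhibition (40 means 60% inhibition), 0 means no net growth, and negative values indicate cell death.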 The source made the active and inactive calls. Rule for the calls: active = growth percent below 10; inactive = the rest.

Key:
Experiment in all cases: NCI-60 one-dose screen, 48 h (100 = growth as untreated, 0 = no growth, -100 = all killed)
Settings in all cases: 10 µM unless noted
[1] = tested on: NCI-H23 lung
[2] = tested on: NCI-H226 lung
[3] = tested on: NCI-H322M lung
[4] = tested on: HOP-62 NSCLC
[5] = tested on: NCI-H460 lung
[6] = tested on: HOP-92 NSCLC
[7] = tested on: NCI-H522 lung
[8] = tested on: A549/ATCC NSCLC
[9] = tested on: 786-0 renal
[10] = tested on: COLO 205 colon
[11] = tested on: DU-145 prostate
[12] = tested on: MALME-3M melanoma
[13] = tested on: MDA-MB-231 breast
[14] = tested on: RXF 393 renal
[15] = tested on: SF-268 CNS
[16] = tested on: SF-295 CNS
[17] = tested on: SF-539 CNS
[18] = tested on: UACC-257 melanoma
[19] = tested on: M14 melanoma

Measured: growth

NS(=O)(=O)c1ccc(CCN2C(=O)c3cc(Cl)c(Cl)cc3C2=O)cc1
inactive: [1] 105% | [2] 106% | [3] 97.8% | [4] 102% | [5] 109% | [6] 104% | [7] 86.5% | [8] 105% | [9] 96.7% | [10] 115% | [11] 104% | [12] 110% | [13] 107% | [14] 120% | [15] 98.1% | [16] 99.7% | [17] 106% | [18] 99.7% | [19] 106%

COCCCN1CC(O)=C(c2nc(-c3ccc(C)cc3)cs2)C1=N
inactive: [1] 96% | [2] 96.3% | [3] 97.3% | [4] 91.6% | [5] 153% | [6] 147% | [7] 106% | [8] 85.4% | [9] 94.8% | [10] 133% | [11] 102% | [12] 101% | [13] 96.1% | [14] 94.3% | [15] 223% | [16] 123% | [17] 96.9% | [18] 83.7% | [19] 100%

CC(=O)[C@@H]1CC[C@]2(C(N)=O)CC[C@]3(C)[C@H](CC[C@@H]4[C@@]5(C)CCCNC(C)(C)[C@@H]5CC[C@]43C)[C@@H]12
inactive: [1] 93.7% | [2] 99.6% | [3] 96.3% | [4] 98.3% | [5] 86.2% | [6] 81.7% | [7] 107% | [8] 83.3% | [9] 88.9% | [10] 86.6% | [11] 91.6% | [12] 90% | [13] 106% | [14] 69.5% | [15] 80.2% | [16] 86.6% | [17] 90.1% | [18] 94.4% | [19] 77.5%

C=C(C)[C@@H]1CC[C@]2(C(=O)N3CCN(C)CC3)CC[C@]3(C)[C@H](CC[C@@H]4[C@@]5(C)CC[C@H](O)C(C)(C)[C@@H]5CC[C@]43C)[C@@H]12
inactive: [2] 129% | [3] 10.4% | [4] 55.6% | [6] 14.5%
active: [1] -14.5% | [5] -69.5% | [7] -89.6% | [8] -82.4% | [9] -95.1% | [10] -69.2% | [11] -57.3% | [12] -73.1% | [13] -63.4% | [14] -91.6% | [15] -74.8% | [16] -86.9% | [17] -74.3% | [18] -88.5% | [19] -86.4%

CCOc1ccc(Nc2nc(-c3ccc4c(c3)NC(=O)CO4)cs2)cc1
inactive: [1] 45.7% | [2] 46.9% | [3] 84.8% | [4] 95.9% | [5] 40.7% | [6] 87.3% | [7] 14.6% | [8] 71.7% | [9] 71.1% | [10] 88.5% | [11] 77.2% | [12] 69.7% | [13] 58% | [14] 87.3% | [15] 87.1% | [16] 158% | [17] 78.2% | [18] 33% | [19] 68.2%

O=C1c2ccccc2CCC12OC2c1cn(-c2ccccc2)nc1-c1ccc(Cl)cc1 (configuration not stated)
inactive: [1] 103% | [2] 75.1% | [3] 99.6% | [4] 108% | [5] 58.9% | [6] 40.5% | [7] 87.1% | [8] 92.7% | [9] 115% | [10] 93.9% | [11] 111% | [12] 105% | [13] 91.9% | [14] 93.1% | [15] 93.1% | [16] 71.9% | [17] 93.4% | [18] 96.1% | [19] 97.7%

CCc1ccc(-c2cn3ccnc3c(-c3ccc4ncn(Cc5ccccc5)c4c3)n2)cc1
inactive: [1] 77% | [2] 98.5% | [3] 99.1% | [4] 82.1% | [5] 58% | [6] 63.9% | [7] 54.1% | [8] 54.6% | [9] 61.9% | [10] 65.8% | [11] 80.9% | [12] 115% | [13] 56.8% | [14] 69.3% | [15] 69.5% | [16] 48.8% | [17] 78.8% | [18] 103% | [19] 63.6%

COc1ccc2c(c1)oc1c(C)c3c(c(C)c12)C(=O)N(N)C3=O
inactive: [1] 50.4% | [3] 32.3% | [4] 14.8% | [6] 29% | [7] 49.5% | [8] 24.1% | [10] 39.5% | [11] 27.9% | [14] 28.5% | [15] 39.8% | [16] 12% | [18] 40.5% | [19] 13.9%
active: [2] -11.6% | [5] 8% | [9] -39.6% | [12] -5.47% | [13] -4.83% | [17] -6.28%
